Laboratory results published in PubChem BioAssay (Tox21).
Results filed as inconclusive are left out. A call without a number means that no potency is given here. Active and inactive are the calls of the source. Unless noted, the call rests on the fitted dose curve.

Columns and labels:
[1] = Nuclear factor erythroid 2-related factor 2/antioxidant responsive element (Nrf2/ARE) small molecule agonists: luciferase reporter gene qHTS assay in human keratinocytes (AID 1919969); further: nearly all actives have a fitted effect of over 35% in size; further: potency means the concentration at half of the fitted maximal effect
[2] = target: Gonadotropin-releasing hormone receptor (Homo sapiens) (UniProt P30968); test: Human gonadotropin-releasing hormone receptor (GnRHR) small molecule agonists, calcium flux assay in GnRHR-HEK293 cells (AID 1920063); further: nearly all actives have a fitted effect of over 35% in size
Gonadotropin-releasing hormone receptor (Homo sapiens), sequence (P30968 whole entry, looked up): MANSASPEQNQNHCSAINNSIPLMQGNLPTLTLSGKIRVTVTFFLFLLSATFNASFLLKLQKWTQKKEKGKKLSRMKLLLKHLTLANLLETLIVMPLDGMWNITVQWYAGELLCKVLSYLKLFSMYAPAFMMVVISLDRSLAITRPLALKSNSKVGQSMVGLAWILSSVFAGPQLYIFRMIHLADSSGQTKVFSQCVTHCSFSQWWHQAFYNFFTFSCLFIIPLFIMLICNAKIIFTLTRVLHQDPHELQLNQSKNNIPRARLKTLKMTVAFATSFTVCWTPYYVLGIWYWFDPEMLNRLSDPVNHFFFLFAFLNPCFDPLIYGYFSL
Outline: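 Compounds dissolved in DMSO are pin-transferred onto dye-loaded GnRHR-HEK293 cells, which were seeded 18 h before at 37 C/5% CO2. Calcium signal is read as fluorescence intensity at 1 s intervals for 3 min.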

[3] = target: KiSS-1 receptor (Homo sapiens) (UniProt Q969F8); test: Human kisspeptin (KISS1R) small molecule agonists, calcium flux assay in KISS1R-HEK293 cells (AID 1920064; active means well fitted activation curve with a large enough effect in the repeat runs)
KiSS-1 receptor (Homo sapiens), sequence (Q969F8 whole entry, looked up): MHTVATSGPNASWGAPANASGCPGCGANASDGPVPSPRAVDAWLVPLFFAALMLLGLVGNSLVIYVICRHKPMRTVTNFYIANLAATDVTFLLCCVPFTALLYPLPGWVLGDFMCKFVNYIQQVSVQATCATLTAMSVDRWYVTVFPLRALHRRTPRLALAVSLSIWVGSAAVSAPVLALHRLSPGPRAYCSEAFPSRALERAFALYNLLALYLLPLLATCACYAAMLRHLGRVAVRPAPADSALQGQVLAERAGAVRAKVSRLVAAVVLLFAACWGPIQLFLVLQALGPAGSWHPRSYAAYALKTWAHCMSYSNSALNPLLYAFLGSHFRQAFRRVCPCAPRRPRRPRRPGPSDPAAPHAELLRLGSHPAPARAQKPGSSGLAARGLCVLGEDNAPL
Outline: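 Cell line: HEK293, stable human KISS1R. Dye loading 1 h at 37 C after 18 h culture. Read: kinetic fluorescence, 480/540 nm, 3 min at 1 s intervals.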

[4] = G protein-coupled receptor (GPCR) small molecule agonists, calcium flux assay: HEK293 wild type cell line counter screen (AID 1920065)
Outline: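 Tox21 10K compounds, 15 concentrations each in triplicate, pin-transferred in DMSO onto dye-loaded cells; kinetic read at 480/540 nm for 3 min, 1 s intervals.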

[5] = p53 small molecule agonists, cell-based qHTS assay with human liver microsomes (AID 1963577);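 further: p53 response element beta-lactamase reporter cells with liver microsomes plus NADPH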
Outline: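 Metabolically competent format: test substances, human liver microsomes and NADPH (both 0.5 mg/mL final) incubated with p53RE-bla cells 16 h at 37 C. Beta-lactamase reporter signal then quantified by fluorescence.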

[6] = p53 small molecule agonists, cell-based qHTS assay with rat liver microsomes (AID 1963578)
Outline: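 Each plate received p53RE-bla cells, then compound, then rat liver microsomes and NADPH (both 0.5 mg/mL final). Plates were held 16 h at 37 C, and beta-lactamase activity was detected with LiveBLAzer over 2 h.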

[7] = p53 small molecule agonists, cell-based qHTS assay with human liver microsomes: qHTS cell viability counter screen (AID 1963579); further: nearly all actives have a fitted effect of over 45% in size
Outline: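 Tox21 library compounds, delivered from DMSO stocks, were tested on p53RE-bla cells together with 0.5 mg/mL human liver microsomes and 0.5 mg/mL NADPH (final) over 16 h at 37 C; CellTiter-Glo luminescence served as the cytotoxicity measure.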

[8] = p53 small molecule agonists, cell-based qHTS assay with rat liver microsomes: qHTS cell viability counter screen (AID 1963580); further: nearly all actives have a fitted effect of over 45% in size
Outline: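 Rat liver microsome (0.5 mg/mL final) and NADPH (0.5 mg/mL final) co-incubation with compounds for 16 h at 37 C on HCT-116 p53RE-bla cells; cytotoxicity taken from intracellular ATP luminescence.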

[9] = p53 small molecule agonists, cell-based qHTS assay (AID 1963582; active means well fitted activation curve with a large enough effect in the signal ratio in the repeat runs, not every such curve was filed as active; the % refers to the signal ratio)
Outline: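 16 h compound exposure (37 C) of p53 response element–bla cells, preceded by 5 h recovery at 37 C/5% CO2; read-out via LiveBLAzer B/G FRET substrate, 2 h RT, fluorescence intensity.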

[10] = target: 5-hydroxytryptamine receptor 2A (Homo sapiens) (UniProt P28223); test: 5-hydroxytryptamine receptor 2A (HTR2A) small molecule antagonists, cell-based qHTS assay (AID 1963586); further: nearly all actives have a fitted effect of over 45% in size
5-hydroxytryptamine receptor 2A (Homo sapiens), sequence (P28223 whole entry, looked up): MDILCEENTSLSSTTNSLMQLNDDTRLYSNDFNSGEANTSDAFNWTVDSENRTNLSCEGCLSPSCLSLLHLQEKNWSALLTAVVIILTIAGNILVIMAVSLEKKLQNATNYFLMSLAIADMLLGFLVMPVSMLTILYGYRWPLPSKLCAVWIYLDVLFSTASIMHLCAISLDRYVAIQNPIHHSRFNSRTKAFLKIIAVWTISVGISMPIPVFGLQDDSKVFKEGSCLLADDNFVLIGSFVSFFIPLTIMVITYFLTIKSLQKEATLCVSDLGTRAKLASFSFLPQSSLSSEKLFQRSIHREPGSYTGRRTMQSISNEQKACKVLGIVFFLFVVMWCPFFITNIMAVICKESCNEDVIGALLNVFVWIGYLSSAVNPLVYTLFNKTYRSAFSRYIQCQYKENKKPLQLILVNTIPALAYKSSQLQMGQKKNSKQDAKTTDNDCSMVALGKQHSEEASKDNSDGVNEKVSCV
Outline: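 CHO cells stably expressing human HTR2A were plated for 18 h at 37 C, then loaded with calcium dye for 1 h. Compounds were preincubated 5 min at room temperature before DOI (4 nM solution) was added. Kinetic fluorescence was read for 3 min.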

[11] = target: Muscarinic acetylcholine receptor M1 (Homo sapiens) (UniProt P11229); test: Cholinergic receptor muscarinic 1 (CHRM1) small molecule antagonists, cell-based qHTS assay (AID 1963588); further: nearly all actives have a fitted effect of over 40% in size
Muscarinic acetylcholine receptor M1 (Homo sapiens), sequence (P11229 whole entry, looked up): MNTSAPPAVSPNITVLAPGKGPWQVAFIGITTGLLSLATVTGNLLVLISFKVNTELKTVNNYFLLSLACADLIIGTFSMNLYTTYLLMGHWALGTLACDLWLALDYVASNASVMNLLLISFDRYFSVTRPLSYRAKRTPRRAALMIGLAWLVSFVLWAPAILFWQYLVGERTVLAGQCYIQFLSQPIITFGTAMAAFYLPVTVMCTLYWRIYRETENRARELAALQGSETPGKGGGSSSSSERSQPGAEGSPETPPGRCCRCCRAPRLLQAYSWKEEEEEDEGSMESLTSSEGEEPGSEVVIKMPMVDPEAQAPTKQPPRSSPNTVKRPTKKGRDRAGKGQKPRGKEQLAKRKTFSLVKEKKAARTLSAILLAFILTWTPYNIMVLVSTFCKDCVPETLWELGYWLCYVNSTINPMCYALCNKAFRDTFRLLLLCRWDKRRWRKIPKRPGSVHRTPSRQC
Outline: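 Compounds were tested at 15 concentrations in three independent runs. Dye-loaded CHRM1-CHO cells were exposed 5 min at room temperature before stimulation by acetylcholine added at 50nM. Intracellular calcium was read kinetically on FDSS for 3 min.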

[12] = target: Muscarinic acetylcholine receptor M1 (Homo sapiens) (UniProt P11229); test: Cholinergic receptor muscarinic 1 (CHRM1) small molecule agonists, cell-based qHTS assay (AID 1963589); further: nearly all actives have a fitted effect of over 35% in size
Outline: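 Homogeneous fluorescence calcium flux, agonist mode. Human M1-expressing CHO cells; compound dosed at 15 concentrations, three independent runs; signal sampled every 1 sec.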

[13] = cAMP Responsive Elements (CRE) small molecule agonists, cell-based qHTS assay (AID 1963590)
Outline: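 HEK 293T cells stably bearing CRE-bla were plated at 2,000 cells per well and rested 18 h. Compounds, positive controls or DMSO were added for 3 h at 37 C. LiveBLAzer B/G substrate was then loaded for 2 h at room temperature.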

[14] = cAMP Responsive Elements (CRE) small molecule antagonists, cell-based qHTS assay (AID 1963591; active means well fitted inhibition curve with a large enough effect in the signal ratio in the repeat runs, not every such curve was filed as active; the % refers to the signal ratio)
Outline: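 First, CRE-bla HEK293T cells settled 18 h at 37 C. Next, compound and 0.25 uM final NKH477 were applied for 3 h. Last, LiveBLAzer B/G substrate was loaded for 2 h at room temperature.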

[15] = target: Beta-2 adrenergic receptor (Homo sapiens) (UniProt P07550); test: Adrenergic beta2 receptor (ADRB2) small molecule antagonists, cell-based qHTS assay (AID 1963592); further: series mostly up to about 92 µM; nearly all actives have a fitted effect of over 50% in size
Beta-2 adrenergic receptor (Homo sapiens), sequence (P07550 whole entry, looked up): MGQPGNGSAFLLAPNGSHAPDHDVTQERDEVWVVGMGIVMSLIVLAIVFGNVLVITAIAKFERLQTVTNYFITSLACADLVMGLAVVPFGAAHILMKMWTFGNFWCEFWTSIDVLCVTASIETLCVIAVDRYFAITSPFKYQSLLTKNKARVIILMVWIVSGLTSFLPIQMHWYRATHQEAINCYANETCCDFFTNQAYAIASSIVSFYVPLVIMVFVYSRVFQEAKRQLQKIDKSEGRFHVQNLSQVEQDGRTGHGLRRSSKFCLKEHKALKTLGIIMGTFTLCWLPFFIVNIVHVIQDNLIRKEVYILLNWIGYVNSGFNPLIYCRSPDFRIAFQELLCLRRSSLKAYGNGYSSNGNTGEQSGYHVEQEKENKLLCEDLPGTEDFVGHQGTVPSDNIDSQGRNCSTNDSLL
Outline: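 Assay format: CHO-ADRB2 cells, 18-20hr seeding at 37C/5% CO2, then compound plus 1nM isoproterenol agonist mix for 0.5hr RT. Homogeneous time-resolved fluorescence cAMP detection after 1hr, expressed as 665/615 nm ratio.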

[16] = target: D(2) dopamine receptor (Homo sapiens) (UniProt P14416); test: Dopamine D2 receptor (DRD2) small molecule antagonists, cell-based qHTS assay (AID 1963595; active means well fitted inhibition curve with a large enough effect in the signal ratio in the repeat runs, with a control signal flat; the % refers to the signal ratio)
D(2) dopamine receptor (Homo sapiens), sequence (P14416 whole entry, looked up): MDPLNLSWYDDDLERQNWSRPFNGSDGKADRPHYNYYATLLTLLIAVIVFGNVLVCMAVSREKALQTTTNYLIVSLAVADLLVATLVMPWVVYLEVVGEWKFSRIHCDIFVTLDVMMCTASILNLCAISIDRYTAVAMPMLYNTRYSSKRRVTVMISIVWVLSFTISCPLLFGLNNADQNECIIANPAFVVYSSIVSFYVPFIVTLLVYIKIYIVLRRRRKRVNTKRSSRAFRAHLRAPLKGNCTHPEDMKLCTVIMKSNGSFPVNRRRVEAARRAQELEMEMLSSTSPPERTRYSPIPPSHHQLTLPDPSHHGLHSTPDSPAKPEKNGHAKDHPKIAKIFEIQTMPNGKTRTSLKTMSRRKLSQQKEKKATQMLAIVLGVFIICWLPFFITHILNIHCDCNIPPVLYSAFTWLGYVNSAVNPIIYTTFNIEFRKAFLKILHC
Outline: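 Readout: HTRF cAMP, cAMP-d2 competing with cellular cAMP for anti-cAMP cryptate, read after 1 h. Cells: DRD2-HEK293. Conditions: 0.1 mM Ro20-1724, 12 nM quinpirole, 200 nM NKH477, 30 min RT.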

[17] = p53 small molecule agonists, cell-based qHTS assay: qHTS cell viability counter screen (AID 1963581); further: nearly all actives have a fitted effect of over 45% in size
Outline: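 ATP content measured by luminescence in HCT-116 p53RE-bla cells treated 16 h at 37 C, same wells as the reporter screen.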

[18] = target: 5-hydroxytryptamine receptor 2A (Homo sapiens) (UniProt P28223); test: 5-hydroxytryptamine receptor 2A (HTR2A) small molecule agonists, cell-based qHTS assay (AID 1963587); further: nearly all actives have a fitted effect of over 30% in size
Outline: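 Kinetic calcium-flux fluorescence (2 min, 1 sec intervals) after compound addition in agonist mode. HTR2A-CHO cells were cultured 18 h, then dye-loaded 1 h at 37 C.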

[19] = target: Beta-2 adrenergic receptor (Homo sapiens) (UniProt P07550); test: Adrenergic beta2 receptor (ADRB2) small molecule agonists, cell-based qHTS assay (AID 1963593);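 further: CHO cells stably overexpressing human ADRB2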
Outline: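 CHO cells stably over-expressing ADRB2 were plated overnight at 37C, then dosed with compounds plus a stimulation mix containing 100uM IBMX and 25uM Ro-20-1724 for 0.5hr at room temperature. cAMP was measured by HTRF competition, 1hr.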

[20] = target: D(2) dopamine receptor (Homo sapiens) (UniProt P14416); test: Dopamine D2 receptor (DRD2) small molecule agonists, cell-based qHTS assay (AID 1963594); further: nearly all actives have a fitted effect of over 35% in size
Outline: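 cAMP accumulation in DRD2-HEK293 cells measured by HTRF after 1 h detection; compounds added 10 min before NKH477 (200nM […]) forskolin-analogue stimulation, 30 min at room temperature, with Ro20-1724 present at 0.1 mM final.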

Compound | Potency [1] | Potency [2] | Potency [3] | Potency [4] | Potency [5] | Potency [6] | Potency [7] | Potency [8] | Potency [9] | Potency [10] | Potency [11] | Potency [12] | Potency [13] | Potency [14] | Potency [15] | Potency [16] | Potency [17] | Potency [18] | Potency [19] | Potency [20]
CC(=[OH+])/C=C(/C)[O-].CC(=[OH+])/C=C(\C)[O-].CC(=[OH+])/C=C(\C)[O-].[Fe] | inactive | inactive | inactive | inactive | inactive | inactive | inactive | inactive | inactive | inactive | inactive | inactive | inactive | inactive | inactive | inactive | – | – | – | –
NNC(=S)NN | 2.5 µM (active) | inactive | inactive | inactive | inactive | inactive | inactive | inactive | inactive | inactive | inactive | inactive | inactive | inactive | inactive | inactive | inactive | inactive | inactive | inactive
c1ccc2c(c1)sc1ccccc12 | inactive | inactive | inactive | inactive | inactive | inactive | inactive | – | inactive | inactive | inactive | inactive | inactive | inactive | inactive | inactive | inactive | inactive | inactive | inactive
O=S(=O)(O)C(F)(F)C(F)(F)C(F)(F)C(F)(F)C(F)(F)C(F)(F)F | inactive | inactive | inactive | inactive | inactive | inactive | inactive | inactive | inactive | inactive | – | inactive | inactive | inactive | inactive | – | inactive | inactive | – | inactive
CN(C)N | inactive | inactive | inactive | inactive | inactive | inactive | inactive | inactive | inactive | inactive | inactive | inactive | inactive | inactive | inactive | inactive | inactive | inactive | – | inactive
O=C(O)CC[N+](=O)[O-] | inactive | inactive | inactive | inactive | inactive | inactive | inactive | inactive | inactive | inactive | – | inactive | inactive | inactive | inactive | inactive | inactive | inactive | inactive | inactive
O=Cc1ccccc1 | inactive | inactive | inactive | inactive | inactive | inactive | inactive | inactive | inactive | inactive | – | inactive | inactive | inactive | inactive | inactive | inactive | inactive | – | inactive
CCCC1COC(Cn2cncn2)(c2ccc(Cl)cc2Cl)O1 (centres undefined) | inactive | inactive | inactive | inactive | inactive | inactive | inactive | inactive | – | inactive | inactive | inactive | – | inactive | inactive | inactive | inactive | inactive | inactive | inactive
O=[N+]([O-])O[C@H]1CO[C@H]2[C@@H]1OC[C@H]2O[N+](=O)[O-] | inactive | inactive | inactive | inactive | inactive | inactive | inactive | inactive | inactive | inactive | inactive | inactive | inactive | inactive | inactive | inactive | inactive | inactive | inactive | inactive
CC(C)(OOC(C)(C)c1ccccc1)c1ccccc1 | 21.7 µM (active) | inactive | inactive | inactive | inactive | inactive | inactive | inactive | inactive | inactive | inactive | inactive | inactive | inactive | – | inactive | – | inactive | inactive | inactive
